Test results as given in PubChem BioAssay (EPA / NIEHS).
The source made the active and inactive calls. Rule for the calls: active = hit-call score of the fitted dose curve at least 0.9, where 1 is the maximum; inactive = score below 0.9.

Key:
[1] = molecular target: Transcription factor E2F1 (Homo sapiens) (UniProt Q01094); assay: ATG_E2F_CIS: Attagene CIS-FACTORIAL HepG2 Assay for human E2F Transcription Factor 1 (AID 2282935); conditions: HepG2 Attagene cis-reporter, E2F reporter RNA transcripts; actives raise or lower the signal
Chain of Transcription factor E2F1 (Homo sapiens) (Q01094 whole entry, looked up): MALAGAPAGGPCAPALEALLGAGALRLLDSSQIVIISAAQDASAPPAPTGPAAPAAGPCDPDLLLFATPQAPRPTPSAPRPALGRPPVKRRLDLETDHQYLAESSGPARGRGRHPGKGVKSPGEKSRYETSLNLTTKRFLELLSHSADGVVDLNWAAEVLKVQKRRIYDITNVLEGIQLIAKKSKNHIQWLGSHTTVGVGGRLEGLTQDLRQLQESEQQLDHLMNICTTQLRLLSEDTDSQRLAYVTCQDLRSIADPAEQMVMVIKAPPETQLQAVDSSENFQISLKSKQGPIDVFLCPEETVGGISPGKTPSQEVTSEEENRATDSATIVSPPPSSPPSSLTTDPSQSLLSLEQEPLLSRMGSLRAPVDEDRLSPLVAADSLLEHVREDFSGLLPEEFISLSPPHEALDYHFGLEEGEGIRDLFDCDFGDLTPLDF
Summary of the method: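 First, HepG2 cells were transfected with reporter transcription units. Next, they were dosed for 24 h. Then RNA was isolated, converted to cDNA, PCR-amplified, FAM-labeled, HpaI-digested and analyzed by capillary electrophoresis.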

[2] = ATG_E_Box_CIS: Attagene CIS-FACTORIAL HepG2 Assay for human Enhancer Box (E-box) (AID 2282936); conditions: HepG2 E-box cis-reporter transcription, actives raise or lower the signal
Summary of the method: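 Endogenous transcription factor activity was sensed in human HepG2 liver cells through transfected cis-promoter reporter units. After 24 h of dosing, total RNA was reverse-transcribed and reporter cDNA resolved by capillary electrophoresis.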

[3] = ATG_M_61_CIS: Attagene CIS-FACTORIAL HepG2 Assay for M61 Transcription Factor (Internal Marker) (AID 2282937); conditions: HepG2 Attagene CIS-FACTORIAL M61 internal marker reporter; actives raise or lower the signal
Summary of the method: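 Endogenous transcription factor activity in HepG2 is read through transiently transfected cis-element reporter units. After 24 h dosing, RNA undergoes reverse transcription, PCR and primer extension with 6-FAM before capillary electrophoresis; DMSO-referenced bidirectional fit.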

[4] = ATG_EGR_CIS: Attagene CIS-FACTORIAL HepG2 Assay for human Early Growth Response 1 (EGR1) (AID 2282938); conditions: HepG2 Attagene CIS-FACTORIAL EGR reporter mRNA; actives raise or lower the signal
Summary of the method: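 Activity is taken as induction or loss of reporter mRNA versus DMSO, fitted bidirectionally. Transcripts from cis-regulated reporter units in transiently transfected HepG2 were measured after 24 h by RT-PCR with capillary electrophoresis.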

[5] = ATG_M_19_CIS: Attagene CIS-FACTORIAL HepG2 Assay for M19 Transcription Factor (Internal Marker) (AID 2282939); conditions: HepG2 Attagene CIS-FACTORIAL M19 internal marker reporter; actives raise or lower the signal
Summary of the method: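 Background-control endpoint from a multiplexed HepG2 reporter panel. Cells carrying cis-regulated reporter constructs are treated 24 h, then reporter transcripts are amplified, fluorescently labelled and sized by capillary electrophoresis. DMSO defines baseline.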

[6] = ATG_ERE_CIS: Attagene CIS-FACTORIAL HepG2 Assay for Estrogen Response Element (ERE) (AID 2282940); conditions: HepG2 ERE cis-reporter, Attagene RNA transcript; actives raise or lower the signal
Summary of the method: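 Cells used were human hepatoma HepG2, transfected with multiple reporter transcription units under cis-regulatory promoters. Reporter mRNA, read 24 h post-dosing via fluorescent RT-PCR products on capillary electrophoresis, was fitted bidirectionally relative to DMSO.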

[7] = molecular target: Hepatocyte nuclear factor 3-beta (Homo sapiens) (UniProt Q9Y261); assay: ATG_FoxA2_CIS: Attagene CIS-FACTORIAL HepG2 Assay for human Forkhead box A2 (FOXA2) (AID 2282942); conditions: HepG2 cis-reporter transcription factor activity, 24 h; actives raise or lower the signal
Chain of Hepatocyte nuclear factor 3-beta (Homo sapiens) (Q9Y261 whole entry, looked up): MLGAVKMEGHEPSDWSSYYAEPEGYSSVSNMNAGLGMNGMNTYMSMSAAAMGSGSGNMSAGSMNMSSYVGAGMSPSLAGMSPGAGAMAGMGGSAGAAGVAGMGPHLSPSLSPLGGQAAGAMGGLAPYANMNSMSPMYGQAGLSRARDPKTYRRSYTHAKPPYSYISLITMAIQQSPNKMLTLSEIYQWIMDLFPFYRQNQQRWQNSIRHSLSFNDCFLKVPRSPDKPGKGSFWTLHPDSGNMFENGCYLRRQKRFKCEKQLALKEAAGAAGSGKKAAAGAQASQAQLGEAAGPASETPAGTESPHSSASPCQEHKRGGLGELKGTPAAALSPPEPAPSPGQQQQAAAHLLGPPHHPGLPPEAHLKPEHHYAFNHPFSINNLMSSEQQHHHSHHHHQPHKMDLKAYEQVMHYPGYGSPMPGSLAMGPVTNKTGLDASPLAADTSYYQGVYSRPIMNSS
Summary of the method: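 Reporter transcript induction is measured by fluorescence after capillary electrophoresis of RT-PCR products from HepG2 cells exposed 24 h. Cis-regulated reporter units report endogenous factor activity; curves fitted both directions against DMSO.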

[8] = ATG_FoxO_CIS: Attagene CIS-FACTORIAL HepG2 Assay for human Forkhead box O (FoxO) (AID 2282943); conditions: HepG2 Attagene cis-reporter, FoxO element, mRNA; actives raise or lower the signal
Summary of the method: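 24 h chemical exposure, HepG2 with transient cis-MRTU transfection. RNA extraction, oligo(dT) RT, reporter-specific PCR, primer-extension labelling, HpaI digestion, CE fragment analysis; bidirectional fit, DMSO baseline.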

[9] = ATG_GATA_CIS: Attagene CIS-FACTORIAL HepG2 Assay for human GATA Binding Protein (AID 2282944); conditions: HepG2 GATA cis-element reporter, Attagene multiplex mRNA; actives raise or lower the signal
Summary of the method: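 Endogenous transcription factor activity was captured through cis-promoter-driven reporters in transfected HepG2 cells. After 24 h exposure, reporter transcripts were quantified by RT-PCR with fluorescent capillary electrophoresis, and responses fitted both directions against DMSO.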

[10] = ATG_GLI_CIS: Attagene CIS-FACTORIAL HepG2 Assay for human Zinc Finger Protein GLI1 (AID 2282945); conditions: HepG2, Attagene cis-factorial reporter mRNA, GLI element; actives raise or lower the signal
Summary of the method: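 HepG2 cells transiently transfected with cis-promoter multiplexed reporter units report endogenous transcription factor activity. After 24 h chemical exposure, reporter mRNA was quantified by RT-PCR, 6-FAM labelling, HpaI digestion and capillary electrophoresis, with bidirectional fitting against DMSO.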

[11] = molecular target: Bile acid receptor (Homo sapiens) (UniProt Q96RI1); assay: ATG_IR1_CIS: Attagene CIS-FACTORIAL HepG2 Assay for human Nuclear Receptor Subfamily 1 Group H Member 4 (NR1H4), IR1 submotif (AID 2282946); conditions: IR1 reporter transcription, actives raise or lower the signal
Chain of Bile acid receptor (Homo sapiens) (Q96RI1 whole entry, looked up): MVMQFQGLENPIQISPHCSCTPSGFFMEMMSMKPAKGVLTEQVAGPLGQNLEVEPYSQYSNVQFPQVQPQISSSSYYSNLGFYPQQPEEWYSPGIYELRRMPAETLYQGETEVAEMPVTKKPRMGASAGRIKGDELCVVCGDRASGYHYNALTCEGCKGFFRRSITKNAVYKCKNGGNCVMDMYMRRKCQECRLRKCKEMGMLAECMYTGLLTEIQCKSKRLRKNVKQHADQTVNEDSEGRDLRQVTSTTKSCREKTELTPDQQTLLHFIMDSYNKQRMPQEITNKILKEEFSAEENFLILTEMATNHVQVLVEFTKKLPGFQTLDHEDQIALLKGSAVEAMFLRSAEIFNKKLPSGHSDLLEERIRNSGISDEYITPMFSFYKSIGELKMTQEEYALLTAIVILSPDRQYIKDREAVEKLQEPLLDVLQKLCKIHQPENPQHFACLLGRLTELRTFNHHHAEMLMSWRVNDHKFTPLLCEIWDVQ
Summary of the method: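 Readout: reporter transcript levels by RT-PCR with fluorescent capillary electrophoresis, from HepG2 cells transiently transfected with multiplexed cis-regulated reporters and dosed 24 h. Gain- or loss-of-signal fitted versus DMSO negative control.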

[12] = ATG_GRE_CIS: Attagene CIS-FACTORIAL HepG2 Assay for human Glucocorticoid Response Elements (GRE) (AID 2282947); conditions: HepG2 GRE cis-reporter, Attagene multiplex mRNA; actives raise or lower the signal
Summary of the method: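 Cells (HepG2) bearing transfected cis-promoter reporter transcription units were treated with chemical for 24 hours. Reporter mRNA was measured via RT-PCR with capillary electrophoresis, and activity was fitted in both directions relative to DMSO.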

[13] = ATG_ISRE_CIS: Attagene CIS-FACTORIAL HepG2 Assay for human Interferon Regulatory Factor 1 (IRF1) binding to an Interferon-Stimulated Response Element (ISRE) (AID 2282948); conditions: HepG2 ISRE cis-reporter (Attagene), mRNA transcription readout; actives raise or lower the signal
Summary of the method: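 Multiplexed mRNA reporter readout in human liver HepG2 cells: cis-element-driven reporters transfected, compound added for 24 h, transcripts amplified, fluorescently labelled and sized by capillary electrophoresis; curve fitting bidirectional against DMSO.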

[14] = ATG_M_32_CIS: Attagene CIS-FACTORIAL HepG2 Assay for M32 Transcription Factor (Internal Marker) (AID 2282949); conditions: HepG2 Attagene cis-factorial M32 reporter, mRNA; actives raise or lower the signal;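 note: background control marker of the multiplexed CIS panel rather than a real target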
Summary of the method: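 HepG2 transfectants (cis-regulated reporter transcription units) dosed 24 h. Reporter mRNA by RT-PCR plus CE, analysed as gain or loss relative to DMSO.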

[15] = ATG_M_06_CIS: Attagene CIS-FACTORIAL HepG2 Assay for M06 Transcription Factor (Internal Marker) (AID 2282950); conditions: HepG2 Attagene CIS-FACTORIAL M06 internal marker reporter; actives raise or lower the signal
Summary of the method: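 Steps: transfect HepG2 with multiplexed cis-element reporter constructs; dose chemical 24 h; extract RNA with DNase treatment; reverse-transcribe, PCR-amplify, 6-FAM label, HpaI digest; separate fragments by capillary electrophoresis. Activity fitted both directions versus DMSO.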

[16] = molecular target: Hypoxia-inducible factor 1-alpha (Homo sapiens) (UniProt Q16665); assay: ATG_HIF1a_CIS: Attagene CIS-FACTORIAL HepG2 Assay for human Hypoxia Inducible Factor 1 (HIF1A) (AID 2282951); conditions: HepG2 Attagene cis-factorial HIF1a reporter transcription; actives raise or lower the signal
Chain of Hypoxia-inducible factor 1-alpha (Homo sapiens) (Q16665 whole entry, looked up): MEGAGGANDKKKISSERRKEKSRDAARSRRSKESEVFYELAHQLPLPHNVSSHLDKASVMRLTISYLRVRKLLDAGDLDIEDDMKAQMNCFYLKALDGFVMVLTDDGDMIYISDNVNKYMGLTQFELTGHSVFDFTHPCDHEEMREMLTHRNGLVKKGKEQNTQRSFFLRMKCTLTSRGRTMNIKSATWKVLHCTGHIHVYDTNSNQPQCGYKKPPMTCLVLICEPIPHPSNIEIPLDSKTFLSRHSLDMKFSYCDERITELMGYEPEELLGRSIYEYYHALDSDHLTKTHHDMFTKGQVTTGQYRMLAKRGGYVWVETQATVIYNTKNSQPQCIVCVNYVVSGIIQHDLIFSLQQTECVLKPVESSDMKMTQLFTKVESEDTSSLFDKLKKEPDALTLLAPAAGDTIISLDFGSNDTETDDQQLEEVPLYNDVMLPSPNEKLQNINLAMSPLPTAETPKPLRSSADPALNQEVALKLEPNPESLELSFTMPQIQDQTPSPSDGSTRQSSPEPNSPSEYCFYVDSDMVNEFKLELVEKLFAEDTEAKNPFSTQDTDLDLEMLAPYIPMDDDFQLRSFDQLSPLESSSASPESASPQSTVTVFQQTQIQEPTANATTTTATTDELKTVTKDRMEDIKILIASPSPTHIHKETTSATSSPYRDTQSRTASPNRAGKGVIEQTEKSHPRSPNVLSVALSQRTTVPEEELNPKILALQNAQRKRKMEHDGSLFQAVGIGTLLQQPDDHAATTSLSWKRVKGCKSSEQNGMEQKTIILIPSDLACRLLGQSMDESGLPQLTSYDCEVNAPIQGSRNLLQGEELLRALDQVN
Summary of the method: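 Fluorescence intensity of capillary-separated, 6-FAM-labelled reporter amplicons gives mRNA induction in HepG2 cells carrying transfected cis-promoter reporter units; cells exposed 24 h, responses fitted up or down from DMSO.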

[17] = molecular target: Hepatocyte nuclear factor 6 (Homo sapiens) (UniProt Q9UBC0); assay: ATG_HNF6_CIS: Attagene CIS-FACTORIAL HepG2 Assay for human Hepatocyte Nuclear Factor 6 (HNF6) (AID 2282952); conditions: HepG2 Attagene cis-factorial HNF6 reporter transcription; actives raise or lower the signal
Chain of Hepatocyte nuclear factor 6 (Homo sapiens) (Q9UBC0 whole entry, looked up, the tested form may be a part): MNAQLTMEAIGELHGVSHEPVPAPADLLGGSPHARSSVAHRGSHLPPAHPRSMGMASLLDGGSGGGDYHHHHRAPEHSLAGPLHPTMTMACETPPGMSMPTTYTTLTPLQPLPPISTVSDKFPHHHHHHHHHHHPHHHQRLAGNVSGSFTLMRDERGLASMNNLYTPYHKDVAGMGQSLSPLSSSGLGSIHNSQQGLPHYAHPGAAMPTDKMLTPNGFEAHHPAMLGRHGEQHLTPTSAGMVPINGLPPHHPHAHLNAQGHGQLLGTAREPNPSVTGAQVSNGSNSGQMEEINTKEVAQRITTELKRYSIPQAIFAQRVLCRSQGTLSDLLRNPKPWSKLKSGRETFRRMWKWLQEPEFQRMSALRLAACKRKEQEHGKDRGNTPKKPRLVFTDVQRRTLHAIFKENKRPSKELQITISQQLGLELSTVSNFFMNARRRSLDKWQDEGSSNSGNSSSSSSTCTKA
Summary of the method: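 Using cis-element reporters in HepG2 liver cells, the assay tracks endogenous factor-driven transcription 24 h post-dosing. Signal comes from 6-FAM-labelled, HpaI-digested RT-PCR fragments, with gain or loss scored against DMSO.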

[18] = molecular target: Heat shock factor protein 1 (Homo sapiens) (UniProt Q00613); assay: ATG_HSE_CIS: Attagene CIS-FACTORIAL HepG2 Assay for human Heat Shock Transcription Factor 1 (HSE) (AID 2282953); conditions: HepG2 HSE cis-reporter, Attagene RNA transcription; actives raise or lower the signal
Chain of Heat shock factor protein 1 (Homo sapiens) (Q00613 whole entry, looked up, the tested form may be a part): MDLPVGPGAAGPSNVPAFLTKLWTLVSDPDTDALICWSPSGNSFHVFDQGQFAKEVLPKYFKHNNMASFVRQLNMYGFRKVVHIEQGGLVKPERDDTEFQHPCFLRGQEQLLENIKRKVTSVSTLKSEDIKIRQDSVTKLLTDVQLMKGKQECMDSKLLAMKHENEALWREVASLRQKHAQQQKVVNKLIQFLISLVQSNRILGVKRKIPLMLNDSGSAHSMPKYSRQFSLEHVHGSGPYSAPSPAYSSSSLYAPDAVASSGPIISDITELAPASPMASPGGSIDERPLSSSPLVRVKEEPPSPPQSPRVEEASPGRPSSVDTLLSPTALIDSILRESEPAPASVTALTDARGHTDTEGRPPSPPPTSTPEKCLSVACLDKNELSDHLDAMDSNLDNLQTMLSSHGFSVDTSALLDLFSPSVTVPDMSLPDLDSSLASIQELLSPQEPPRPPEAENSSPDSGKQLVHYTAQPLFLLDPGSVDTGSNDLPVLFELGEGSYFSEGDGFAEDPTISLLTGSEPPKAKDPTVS
Summary of the method: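 Cells were transfected with cis-element-driven reporter constructs, dosed for 24 h, then total RNA was reverse-transcribed and reporter cDNA amplified, FAM-labelled and digested with HpaI. Fragments were resolved by capillary electrophoresis; gain or loss was fitted against DMSO.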

[19] = ATG_MRE_CIS: Attagene CIS-FACTORIAL HepG2 Assay for human Metal Responsive Element (MRE) (AID 2282954); conditions: HepG2 MRE cis-reporter transcription, Attagene multiplex; actives raise or lower the signal
Summary of the method: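 Cells were transfected with cis-promoter reporter transcription units, then dosed for 24 h. RNA was reverse-transcribed, amplified, fluorescently labelled and resolved by capillary electrophoresis, and activity was fitted in both directions relative to DMSO.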

F[Si-2](F)(F)(F)(F)F
outcome [1]: inactive
outcome [2]: inactive
outcome [3]: inactive
outcome [4]: inactive
outcome [5]: inactive
outcome [6]: inactive
outcome [7]: inactive
outcome [8]: inactive
outcome [9]: inactive
outcome [10]: inactive
outcome [11]: inactive
outcome [12]: inactive
outcome [13]: inactive
outcome [14]: inactive
outcome [15]: inactive
outcome [16]: inactive
outcome [17]: inactive
outcome [18]: inactive
outcome [19]: inactive

CCN(CC)c1ccc2c(c1)Oc1cc(N(CC)CC)ccc1C21OC(=O)c2ccccc21
outcome [1]: inactive
outcome [2]: inactive
outcome [3]: inactive
outcome [4]: inactive
outcome [5]: inactive
outcome [6]: inactive
outcome [7]: inactive
outcome [8]: inactive
outcome [9]: inactive
outcome [10]: inactive
outcome [11]: inactive
outcome [12]: inactive
AC50 [13]: 55.3 µM (active)
outcome [14]: inactive
outcome [15]: inactive
outcome [16]: inactive
outcome [17]: inactive
outcome [18]: inactive
outcome [19]: inactive

Cc1cc(O)c(C(C)(C)C)cc1C(C)(C)C
outcome [1]: inactive
AC50 [2]: 13.9 µM (active)
outcome [3]: inactive
outcome [4]: inactive
outcome [5]: inactive
outcome [6]: inactive
outcome [7]: inactive
outcome [8]: inactive
outcome [9]: inactive
outcome [10]: inactive
AC50 [11]: 2.87 µM (active)
outcome [12]: inactive
AC50 [13]: 17.2 µM (active)
outcome [14]: inactive
outcome [15]: inactive
outcome [16]: inactive
outcome [17]: inactive
outcome [18]: inactive
AC50 [19]: 18 µM (active)

O=S(=O)(OCC(F)(F)F)C(F)(F)C(F)(F)C(F)(F)C(F)(F)F
outcome [1]: inactive
outcome [2]: inactive
outcome [3]: inactive
outcome [4]: inactive
outcome [5]: inactive
outcome [6]: inactive
outcome [7]: inactive
outcome [8]: inactive
outcome [9]: inactive
outcome [10]: inactive
outcome [11]: inactive
outcome [12]: inactive
AC50 [13]: 63.2 µM (active)
outcome [14]: inactive
outcome [15]: inactive
outcome [16]: inactive
outcome [17]: inactive
outcome [18]: inactive
outcome [19]: inactive

CNS(=O)(=O)C(F)(F)C(F)(F)C(F)(F)C(F)(F)C(F)(F)C(F)(F)C(F)(F)C(F)(F)F
outcome [1]: inactive
outcome [2]: inactive
outcome [3]: inactive
outcome [4]: inactive
outcome [5]: inactive
outcome [6]: inactive
outcome [7]: inactive
outcome [8]: inactive
outcome [9]: inactive
outcome [10]: inactive
outcome [11]: inactive
outcome [12]: inactive
outcome [13]: inactive
outcome [14]: inactive
outcome [15]: inactive
AC50 [16]: 24.4 µM (active)
outcome [17]: inactive
outcome [18]: inactive
outcome [19]: inactive

O=C(Cl)C(F)(F)C(F)(F)C(F)(F)C(F)(F)C(F)(F)C(F)(F)C(F)(F)F
outcome [1]: inactive
outcome [2]: inactive
outcome [3]: inactive
outcome [4]: inactive
outcome [5]: inactive
AC50 [6]: 47.5 µM (active)
outcome [7]: inactive
outcome [8]: inactive
outcome [9]: inactive
outcome [10]: inactive
outcome [11]: inactive
outcome [12]: inactive
outcome [13]: inactive
outcome [14]: inactive
outcome [15]: inactive
outcome [16]: inactive
outcome [17]: inactive
outcome [18]: inactive
outcome [19]: inactive

CC(C)C(=O)OCc1ccccc1
outcome [1]: inactive
outcome [2]: inactive
outcome [3]: inactive
outcome [4]: inactive
outcome [5]: inactive
outcome [6]: inactive
outcome [7]: inactive
outcome [8]: inactive
outcome [9]: inactive
outcome [10]: inactive
outcome [11]: inactive
outcome [12]: inactive
outcome [13]: inactive
outcome [14]: inactive
outcome [18]: inactive
outcome [19]: inactive
